Measurements taken from the supplement of paper PMC4022240.
± gives the standard deviation.

Legend:
Assay in all cases: peptide microarray binding signal (635 nm), min-max normalized on array (fraction of array maximum); higher = stronger binding
Details in all cases: peptide region: H3 11-23
[1] = molecular target: T1, HaloTag-ATRX ADD domain (163-292)
T1 chain: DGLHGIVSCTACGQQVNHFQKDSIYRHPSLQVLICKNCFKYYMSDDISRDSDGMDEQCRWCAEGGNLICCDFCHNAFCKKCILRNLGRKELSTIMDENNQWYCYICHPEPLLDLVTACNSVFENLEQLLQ
How it was run: (§1)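 For each library, binding signal was taken as the triplicate-spot mean intensity and then min-max scaled. Spots of histone 13-mer peptide–cellulose conjugates on nitrocellulose, printed in triplicate with a Cy3 tracer, were probed for 1 h at 4°C with either biotin-labelled HaloTag reader fusions (10 nM to 1 μM) and streptavidin-Alexa Fluor 647 or rabbit histone antibodies (1:10,000 to 1:2,000) and anti-rabbit Alexa 647. Readout at 635 nm came from an Axon GenePix 4000B.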

[2] = molecular target: HaloTag-ING2 PHD (mouse Ing2 200-280)
How it was run: as §1

[3] = molecular target: anti-H3K4me3 antibody ab8580
How it was run: as §1

[4] = molecular target: anti-H3K9me3 antibody ab8898
How it was run: as §1

[5] = peptide modifications: H3K14me2 H3R17me2a, binder concentration: 1:2,000 dilution
[6] = peptide modifications: H3K14me2 H3R17me2a, binder concentration: 1:10,000 dilution
[7] = peptide modifications: H3K14me2 H3R17cit, binder concentration: 1:2,000 dilution
[8] = peptide modifications: H3K14me2 H3R17cit, binder concentration: 1:10,000 dilution
[9] = peptide modifications: H3K14me2 H3R17me1, binder concentration: 1:2,000 dilution
[10] = peptide modifications: H3K14me2 H3R17me1, binder concentration: 1:10,000 dilution
[11] = peptide modifications: H3K18me3, binder concentration: 1:2,000 dilution
[12] = peptide modifications: H3K18me3, binder concentration: 1:10,000 dilution
[13] = peptide modifications: H3K14me2 H3K18me3, binder concentration: 1:2,000 dilution
[14] = peptide modifications: H3K14me2 H3K18me3, binder concentration: 1:10,000 dilution
[15] = peptide modifications: H3K14me3 H3R17me1, binder concentration: 1:2,000 dilution
[16] = peptide modifications: H3K14me3 H3R17me1, binder concentration: 1:10,000 dilution
[17] = peptide modifications: H3K14me3 H3R17me2a, binder concentration: 1:2,000 dilution
[18] = peptide modifications: H3K14me3 H3R17me2a, binder concentration: 1:10,000 dilution
[19] = peptide modifications: H3K18ac, binder concentration: 1:2,000 dilution
[20] = peptide modifications: H3K18ac, binder concentration: 1:10,000 dilution
[21] = peptide modifications: H3K14me3 H3K18me2, binder concentration: 1:2,000 dilution
[22] = peptide modifications: H3K14me3 H3K18me2, binder concentration: 1:10,000 dilution
[23] = peptide modifications: H3K14me3, binder concentration: 1:2,000 dilution
[24] = peptide modifications: H3K14me3, binder concentration: 1:10,000 dilution

B1: H3 11-23 T G G Kme2 A P Rme2a K Q L A T K (peptide)
chain: TGGKAPRKQLATK
B1 was tested, and the “peptide microarray binding signal” value ([1]; peptide modifications: H3K14me2 H3R17me2a, binder concentration: 50 nM) was 0.00561 ± 0.00083, the “peptide microarray binding signal” value ([1]; peptide modifications: H3K14me2 H3R17me2a, binder concentration: 500 nM) was 0.00867 ± 0.00039 and the “peptide microarray binding signal” value ([2]; peptide modifications: H3K14me2 H3R17me2a, binder concentration: 10 nM) was 0.00686 ± 0.00028. The “peptide microarray binding signal” value ([2]; peptide modifications: H3K14me2 H3R17me2a, binder concentration: 100 nM) was 0.00893 ± 0.00059, the “peptide microarray binding signal” value [3, 5] was 0.00351 ± 0.00056 and the “peptide microarray binding signal” value [3, 6] was 0.00434 ± 0.00045. The “peptide microarray binding signal” value [4, 5] was 0.00379 ± 0.00076 and the “peptide microarray binding signal” value [4, 6] was 0.00306 ± 0.00024.

B2: H3 11-23 T G G Kme2 A P Rcit K Q L A T K (peptide)
chain: TGGKAPRKQLATK
In the case of B2, the “peptide microarray binding signal” value ([1]; peptide modifications: H3K14me2 H3R17cit, binder concentration: 50 nM) is reported as 0.00455 ± 0.00063, the “peptide microarray binding signal” value ([1]; peptide modifications: H3K14me2 H3R17cit, binder concentration: 500 nM) is reported as 0.0129 ± 0.0034 and the “peptide microarray binding signal” value ([2]; peptide modifications: H3K14me2 H3R17cit, binder concentration: 10 nM) is reported as 0.0106 ± 0.0018. The “peptide microarray binding signal” value ([2]; peptide modifications: H3K14me2 H3R17cit, binder concentration: 100 nM) was 0.0185 ± 0.002, the “peptide microarray binding signal” value [3, 7] was 0.00051 ± 4e-05 and the “peptide microarray binding signal” value [3, 8] was 0.0016 ± 4.6e-05. The “peptide microarray binding signal” value [4, 7] was 0.00488 ± 0.0014 and the “peptide microarray binding signal” value [4, 8] was 0.00398 ± 0.00058.

B3: H3 11-23 T G G Kme2 A P Rme K Q L A T K (peptide)
chain: TGGKAPRKQLATK
For B3, the “peptide microarray binding signal” value ([1]; peptide modifications: H3K14me2 H3R17me1, binder concentration: 50 nM) was 0.00417 ± 0.00015, the “peptide microarray binding signal” value ([1]; peptide modifications: H3K14me2 H3R17me1, binder concentration: 500 nM) was 0.0101 ± 0.00014 and the “peptide microarray binding signal” value ([2]; peptide modifications: H3K14me2 H3R17me1, binder concentration: 10 nM) was 0.00483 ± 0.00017. For the same binder, the “peptide microarray binding signal” value ([2]; peptide modifications: H3K14me2 H3R17me1, binder concentration: 100 nM) was 0.00843 ± 0.0018, the “peptide microarray binding signal” value [3, 9] was 0.00376 ± 0.0005 and the “peptide microarray binding signal” value [3, 10] was 0.00211 ± 8.9e-05. The “peptide microarray binding signal” value [4, 9] was 0.00378 ± 0.00014 and the “peptide microarray binding signal” value [4, 10] was 0.00288 ± 8.6e-05.

B4: H3 11-23 T G G K A P R Kme3 Q L A T K (peptide)
chain: TGGKAPRKQLATK
B4 was tested, and the “peptide microarray binding signal” value ([1]; peptide modifications: H3K18me3, binder concentration: 50 nM) was 0.0107 ± 0.00077, the “peptide microarray binding signal” value ([1]; peptide modifications: H3K18me3, binder concentration: 500 nM) was 0.0257 ± 0.0005 and the “peptide microarray binding signal” value ([2]; peptide modifications: H3K18me3, binder concentration: 10 nM) was 0.00937 ± 0.00052. For the same binder, the “peptide microarray binding signal” value ([2]; peptide modifications: H3K18me3, binder concentration: 100 nM) was 0.0178 ± 0.0018, the “peptide microarray binding signal” value [3, 11] was 0.257 ± 0.035 and the “peptide microarray binding signal” value [3, 12] was 0.263 ± 0.14. The “peptide microarray binding signal” value [4, 11] was 0.0698 ± 0.0096 and the “peptide microarray binding signal” value [4, 12] was 0.0292 ± 0.0022.

B5: H3 11-23 T G G Kme2 A P R Kme3 Q L A T K (peptide)
chain: TGGKAPRKQLATK
With B5 the “peptide microarray binding signal” value ([1]; peptide modifications: H3K14me2 H3K18me3, binder concentration: 50 nM) was 0.00646 ± 0.00024, the “peptide microarray binding signal” value ([1]; peptide modifications: H3K14me2 H3K18me3, binder concentration: 500 nM) was 0.009572 ± 8e-05 and the “peptide microarray binding signal” value ([2]; peptide modifications: H3K14me2 H3K18me3, binder concentration: 10 nM) was 0.00859 ± 0.00099. The “peptide microarray binding signal” value ([2]; peptide modifications: H3K14me2 H3K18me3, binder concentration: 100 nM) was 0.0188 ± 0.0022, the “peptide microarray binding signal” value [3, 13] was 0.54 ± 0.11 and the “peptide microarray binding signal” value [3, 14] was 0.4 ± 0.12. The “peptide microarray binding signal” value [4, 13] was 0.0567 ± 0.005 and the “peptide microarray binding signal” value [4, 14] was 0.0291 ± 0.002.

B6: H3 11-23 T G G Kme3 A P Rme K Q L A T K (peptide)
chain: TGGKAPRKQLATK
With B6 the “peptide microarray binding signal” value ([1]; peptide modifications: H3K14me3 H3R17me1, binder concentration: 50 nM) was 0.0176 ± 0.0022, the “peptide microarray binding signal” value ([1]; peptide modifications: H3K14me3 H3R17me1, binder concentration: 500 nM) was 0.0147 ± 0.00081 and the “peptide microarray binding signal” value ([2]; peptide modifications: H3K14me3 H3R17me1, binder concentration: 10 nM) was 0.00609 ± 0.00015. For the same binder, the “peptide microarray binding signal” value ([2]; peptide modifications: H3K14me3 H3R17me1, binder concentration: 100 nM) was 0.00772 ± 0.00033, the “peptide microarray binding signal” value [3, 15] was 0.00823 ± 0.00055 and the “peptide microarray binding signal” value [3, 16] was 0.00502 ± 0.00025. For the same binder, the “peptide microarray binding signal” value [4, 15] was 0.0269 ± 0.0047 and the “peptide microarray binding signal” value [4, 16] was 0.0115 ± 0.00069.

B7: H3 11-23 T G G Kme3 A P Rme2a K Q L A T K (peptide)
chain: TGGKAPRKQLATK
With B7 the “peptide microarray binding signal” value ([1]; peptide modifications: H3K14me3 H3R17me2a, binder concentration: 50 nM) was 0.0192 ± 0.0025, the “peptide microarray binding signal” value ([1]; peptide modifications: H3K14me3 H3R17me2a, binder concentration: 500 nM) was 0.027 ± 0.0031 and the “peptide microarray binding signal” value ([2]; peptide modifications: H3K14me3 H3R17me2a, binder concentration: 10 nM) was 0.0158 ± 0.0011. The “peptide microarray binding signal” value ([2]; peptide modifications: H3K14me3 H3R17me2a, binder concentration: 100 nM) was 0.0298 ± 0.0018, the “peptide microarray binding signal” value [3, 17] was 0.0582 ± 0.0093 and the “peptide microarray binding signal” value [3, 18] was 0.0419 ± 0.0073. The “peptide microarray binding signal” value [4, 17] was 0.133 ± 0.0046 and the “peptide microarray binding signal” value [4, 18] was 0.0547 ± 0.0033.

B8: H3 11-23 T G G K A P R Kac Q L A T K (peptide)
chain: TGGKAPRKQLATK
B8 was tested, and the “peptide microarray binding signal” value ([1]; peptide modifications: H3K18ac, binder concentration: 50 nM) was 0.00715 ± 0.00076, the “peptide microarray binding signal” value ([1]; peptide modifications: H3K18ac, binder concentration: 500 nM) was 0.023 ± 0.014 and the “peptide microarray binding signal” value ([2]; peptide modifications: H3K18ac, binder concentration: 10 nM) was 0.0127 ± 0.0019. For the same binder, the “peptide microarray binding signal” value ([2]; peptide modifications: H3K18ac, binder concentration: 100 nM) was 0.0351 ± 0.016, the “peptide microarray binding signal” value [3, 19] was 0.00259 ± 0.002 and the “peptide microarray binding signal” value [3, 20] was 0.00462 ± 0.00058. For the same binder, the “peptide microarray binding signal” value [4, 19] was 0.00184 ± 8.2e-05 and the “peptide microarray binding signal” value [4, 20] was 0.00173 ± 8.8e-05.

B9: H3 11-23 T G G Kme3 A P R Kme2 Q L A T K (peptide)
chain: TGGKAPRKQLATK
In the case of B9, the “peptide microarray binding signal” value ([1]; peptide modifications: H3K14me3 H3K18me2, binder concentration: 50 nM) is reported as 0.0154 ± 0.00095, the “peptide microarray binding signal” value ([1]; peptide modifications: H3K14me3 H3K18me2, binder concentration: 500 nM) is reported as 0.00933 ± 0.00068 and the “peptide microarray binding signal” value ([2]; peptide modifications: H3K14me3 H3K18me2, binder concentration: 10 nM) is reported as 0.0107 ± 0.0026. For the same binder, the “peptide microarray binding signal” value ([2]; peptide modifications: H3K14me3 H3K18me2, binder concentration: 100 nM) was 0.0194 ± 0.008, the “peptide microarray binding signal” value [3, 21] was 0.0408 ± 0.02 and the “peptide microarray binding signal” value [3, 22] was 0.0276 ± 0.0038. The “peptide microarray binding signal” value [4, 21] was 0.0775 ± 0.0048 and the “peptide microarray binding signal” value [4, 22] was 0.0328 ± 0.0026.

B10: H3 11-23 T G G Kme3 A P R K Q L A T K (peptide)
chain: TGGKAPRKQLATK
With B10 the “peptide microarray binding signal” value ([1]; peptide modifications: H3K14me3, binder concentration: 50 nM) was 0.00567 ± 0.0004, the “peptide microarray binding signal” value ([1]; peptide modifications: H3K14me3, binder concentration: 500 nM) was 0.017 ± 0.0053 and the “peptide microarray binding signal” value ([2]; peptide modifications: H3K14me3, binder concentration: 10 nM) was 0.0115 ± 0.0029. For the same binder, the “peptide microarray binding signal” value ([2]; peptide modifications: H3K14me3, binder concentration: 100 nM) was 0.0106 ± 0.0035, the “peptide microarray binding signal” value [3, 23] was 0.0134 ± 0.0088 and the “peptide microarray binding signal” value [3, 24] was 0.0221 ± 0.0092. For the same binder, the “peptide microarray binding signal” value [4, 23] was 0.062 ± 0.022 and the “peptide microarray binding signal” value [4, 24] was 0.0336 ± 0.0081.
